# In all, about 330,000 compounds went through this assay and about 1,900 (0.58%) were called active. About 4% were inconclusive and are not listed. Rule as the data show it: inconclusive = inhibition above about 70% without an active follow-up result; inactive = below that. A selection follows. Measured potencies and affinities stand elsewhere.
# Experiment: M. tuberculosis growth inhibition, HTS (AID 449762);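 also: bacterial growth assessed after seven days of incubation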
# Details: M. tuberculosis H37Rv growth inhibition, 7H9 media; at 25 µM; active compounds read high
row,SMILES,inhibition
1,Cc1ccc(-c2cc(C(=O)N3CC(C)OC(C)C3)c3ccccc3n2)o1 (stereo not drawn),-3.5% (inactive)
2,COc1ccc2nc(NC(=O)C3CSC4(C)CCC(=O)N34)sc2c1 (stereo not drawn),8.66% (inactive)
3,COc1ccc(C(CNC(=O)c2cccc(NS(=O)(=O)c3ccccc3)c2)N(C)C)cc1 (stereo not drawn),-11.7% (inactive)
4,CCCCCCOC(=O)C(C#N)c1nc2ccccc2nc1N1CCOCC1 (stereo not drawn),5.48% (inactive)
5,CCCCCCOC(=O)C(C#N)c1nc2ccccc2nc1N1CCCCC1 (stereo not drawn),6.23% (inactive)
6,CCOC(=O)CC(=O)CSc1nccc(-c2cccnc2)n1,2.54% (inactive)
7,COc1cc(OC)cc(C(=O)NCc2ccc3c(c2)cc(C)n3C)c1,55.2% (inactive)
8,O=S(=O)(NC1CCCCC1N1CCN(c2ccc(F)cc2)CC1)c1ccccc1 (stereo not drawn),11.3% (inactive)
9,COc1ccc(-c2ccc(C)cc2)cc1[C@H]1[C@@H]2C=CCC[C@@]2(C)C(=O)N1Cc1ccccc1,2.77% (inactive)
10,COc1ccc(-c2ccc(N(C)C)cc2)cc1[C@H]1[C@@H]2C=CCC[C@@]2(C)C(=O)N1Cc1ccccc1,-2.81% (inactive)
11,CC(Sc1ccc(S(=O)(=O)N2CCOCC2)cc1[N+](=O)[O-])C(=O)O (stereo not drawn),1.21% (inactive)
12,O=C(/C=C/c1ccccc1)N1CCC(N2CCC(C(=O)N3CCOCC3)CC2)CC1,-6.29% (inactive)
13,CCSc1cc(N2CCOCC2)nc(-c2ccccc2)n1,8.27% (inactive)
14,Cc1cc(C)n(-c2ccccc2[N+](=O)[O-])n1,-3.52% (inactive)
15,O=[N+]([O-])c1ccccc1/C=N/Nc1nc(N2CCCC2)nc(N2CCCC2)n1,2.55% (inactive)
16,O=C(/C(=C/c1ccc(Cl)cc1)c1nc2ccccc2[nH]1)c1ccccc1,0.75% (inactive)
17,O=C(/C(=C\c1ccccc1)c1nc2ccccc2[nH]1)c1ccc(Cl)cc1,12.1% (inactive)
18,Nc1nsnc1C(=O)NCCO,-5.83% (inactive)
19,O=C1CS/C(=N/N=C/c2c[nH]c3ccccc23)N1,2.46% (inactive)
20,O=C(CSc1n[nH]c(-c2ccccc2)n1)N1CCOCC1,-3.77% (inactive)

row,SMILES,inhibition
1,O=C(CN1CCCC1)NN=C(c1ccccc1)c1ccccc1,-2.73% (inactive)
2,CCN(CC)CC(=O)NN=C(c1ccccc1)c1ccccc1,-1.34% (inactive)
3,NC(=S)N=Nc1c(O)[nH]c2c(Br)cc(Br)cc12,-0.35% (inactive)
4,COc1ccc(C(=O)NCC(=O)NCC(=O)OCC(=O)c2ccc(Br)cc2)cc1,7.79% (inactive)
5,Cc1csc(NC(=O)COCC(=O)O)c1-c1nc2ccccc2s1,-5.81% (inactive)
6,Cc1csc(NC(=O)CSCC(=O)O)c1-c1nc2ccccc2s1,-1.68% (inactive)
7,Cc1cc(C(=O)OCC(=O)Nc2ccc(F)cc2F)c(C)o1,4.91% (inactive)
8,O=C(/C=C/c1ccccc1)NC1CC2CCC1C2 (stereo not drawn),-10.2% (inactive)
9,COc1ccc(/C=C/C(=O)NC2CC3CCC2C3)cc1 (stereo not drawn),14.7% (inactive)
10,Cc1c(C(=O)NC(C(C)C)C(C)C)cccc1[N+](=O)[O-],-0.36% (inactive)
11,CC1CN(c2ccc(C(=O)c3ccccc3C(=O)O)cc2[N+](=O)[O-])CC(C)O1 (stereo not drawn),-1.03% (inactive)
12,O=C1CCCC2=C1C(c1ccccn1)Nc1ccc(C(=O)c3ccccc3)cc1N2 (stereo not drawn),-10.7% (inactive)
13,O=C1CCCC2=C1C(c1ccco1)Nc1ccc(C(=O)c3ccccc3)cc1N2 (stereo not drawn),1.55% (inactive)
14,O=C(NCc1cccnc1)c1cccc(OC2CCN(Cc3ccc(CO)o3)CC2)c1,3.84% (inactive)
15,CCOC(=O)N1CCc2c(sc(NC(=O)C3=COCCO3)c2C(N)=O)C1,-6.06% (inactive)
16,CCOC(=O)N1CCc2c(sc(NC(C)=O)c2C(N)=O)C1,-2.99% (inactive)
17,CCOc1ccccc1NC(=O)COC(=O)CC(NC(N)=O)c1ccc(Cl)cc1 (stereo not drawn),3.03% (inactive)
18,CCc1c(C)sc2nc3c(C(=O)N4CCOCC4)cc(C(=O)c4ccccc4O)cn3c(=O)c12,51.4% (inactive)
19,COC(=O)c1cc(C(=O)c2cc(F)ccc2O)cn2c(=O)c3c(C)c(C)sc3nc12,3.12% (inactive)
20,CC(=NCc1cccnc1)c1c(O)n(-c2ccccc2)c(=O)[nH]c1=O,-3.76% (inactive)

row,SMILES,inhibition
1,COc1ccc(O)c(-c2cc(-c3ccc(F)cc3)n[nH]2)c1,0.76% (inactive)
2,COC(=O)c1cc(-c2ccc(OC)cc2)n[nH]1,-1.36% (inactive)
3,Cc1nc(SCc2c(F)cccc2Cl)n[nH]1,-11.2% (inactive)
4,CCSC(=Nc1ccccc1)Nc1ccccc1,-1.05% (inactive)
5,COc1ccc(C(CC(=O)NC(C)c2ccc(-c3ccccc3)cc2)NC(C)=O)cc1 (stereo not drawn),3.36% (inactive)
6,Cc1cc(=O)[nH]c(N/N=C/c2c(O)n(-c3ccccc3)c(=O)c3ccccc23)n1,31.9% (inactive)
7,Cc1nnc(N/N=C/c2c(O)n(-c3cccc(C(F)(F)F)c3)c(=O)c3ccccc23)[nH]c1=O,3.05% (inactive)
8,CNS(=O)(=O)c1ccc2c(c1)oc(=O)c1cc(S(=O)(=O)NC)ccc12,-1.49% (inactive)
9,Cn1c(=N)n(CC(=O)c2cccs2)c2ccccc21,-0.34% (inactive)
10,COc1ccc(-c2ccnc3nc(N4CCOCC4)nn23)cc1,1.34% (inactive)
11,c1ccc(-c2ccnc3nc(N4CCN(c5ccccc5)CC4)nn23)cc1,-7.9% (inactive)
12,C[C@H]1CN([C@@H](C)CO)C(=O)Cc2cc(NS(C)(=O)=O)ccc2O[C@@H]1CN(C)Cc1ccc(Cl)c(Cl)c1,4.73% (inactive)
13,COc1ccc(C2=Nn3c(nnc3-c3ccccc3Cl)SC2)cc1OC1CCCC1,51.6% (inactive)
14,COc1ccc(C2=Nn3c(nnc3-c3ccccc3OC)SC2)cc1OC1CCCC1,63.1% (inactive)
15,COc1ccccc1OP(=O)(Nc1cccnc1)Oc1ccccc1OC,-4.39% (inactive)
16,CCN1CCN(Cc2c(OC)ccc3ccccc23)CC1,5.17% (inactive)
17,C[C@H]1COC(=O)[C@H](Cc2ccc(F)cc2)CC/C=C/C[C@@H](CC(=O)N[C@@H](CO)Cc2ccccc2)C(=O)N1,7.3% (inactive)
18,CCOc1ccc(C(=O)NCC(=O)N2CCC(C)CC2)cc1OCC,-0.53% (inactive)
